Inconclusive results are not listed. Calls of active or inactive are those of the source. Unless noted, calls come from the whole dose curve; as a rule, active = well fitted curve in the direction sought with a large enough effect; inconclusive = small, poorly fitted or top-dose-only effect, or another doubt; inactive = no such curve, though single readings can be large; an effect the other way counts as inactive or inconclusive.
Experiments:
[1] = Validation of Assay for Modulators of Lamin A Splicing (AID 1459; active = well fitted curve in the direction sought with a large enough effect in the signal ratio; the % refers to the signal ratio;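 note: cells exposed to compound for two days before reading; 0% is about no effect; ratio rise marks activators and ratio drop marks inhibitors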)
Method in brief: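 Splicing correction read as GFP (500-530 nm) over DsRed2 (575-640 nm) object intensity after 48 h compound exposure of reporter HeLa S3 clones (600 cells/well, 2% FBS medium); ancitabine and cycloheximide titrations, 0.5% DMSO as vehicle.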

[2] = target: DNA repair nuclease/redox regulator APEX1 (Homo sapiens) (UniProt P27695); test: qHTS Validation Assay for Inhibitors of the Human Apurinic/apyrimidinic Endonuclease 1 (APE1) (AID 1705;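 note: TAMRA fluorescence gain over two minutes as APE1 cuts a quenched THF abasic duplex; series mostly up to about 57 µM; % is set by controls: 0 for no effect and ±100 for the full control effect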)
Sequence of DNA repair nuclease/redox regulator APEX1 (Homo sapiens) (P27695 whole entry, looked up): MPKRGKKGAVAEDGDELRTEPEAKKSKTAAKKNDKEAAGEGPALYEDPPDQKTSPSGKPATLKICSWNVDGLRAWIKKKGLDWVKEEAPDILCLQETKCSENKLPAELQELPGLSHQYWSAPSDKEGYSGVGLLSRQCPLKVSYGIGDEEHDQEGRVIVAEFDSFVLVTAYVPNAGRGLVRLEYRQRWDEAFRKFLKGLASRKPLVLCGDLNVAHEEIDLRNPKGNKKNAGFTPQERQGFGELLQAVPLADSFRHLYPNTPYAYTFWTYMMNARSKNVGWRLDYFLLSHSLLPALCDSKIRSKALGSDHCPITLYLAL
Method in brief: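 Activity read as rising fluorescence (598 nm emission, 525 nm excitation) from incision of a TAMRA/BHQ-2 duplex carrying a THF abasic site (50 nM). Compound and enzyme sat 15 min at RT before substrate start; signal change between first and third 60-s reads.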

[3] = Counterscreen for APE1 Inhibitors: Fluorescent Dye Displacement Validation Assay (AID 1707);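 note: plate controls were ThO with dsDNA and no compound for no effect and ThO without dsDNA for full effect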
Method in brief: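 Signal: ThO fluorescence (ex 480 nm/em 540 nm) on binding 50 nM dsDNA; displacement by test compound reduces it. Conditions: 250 nM dye, 50 mM Tris-HCl pH7.5, 2 mM MgCl2, 50mM NaCl, 0.01% Tween-20.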

[4] = target: Endonuclease 4 (Escherichia coli (strain K12)) (UniProt P0A6C1); test: Counterscreen for APE1 Inhibitors: qHTS Validation Assay for Inhibitors of Endonuclease IV (AID 1708); note: % is set by controls: 0 for no effect and ±100 for the full control effect
Method in brief: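 Conditions: 2 nM enzyme, 50 nM TAMRA/BHQ-2 substrate, pH 7.5 Tris buffer with 2 mM MgCl2, RT. Compound preincubation 15 min; readout three fluorescence reads 60 s apart, third-minus-first.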

[5] = qHTS for differential inhibitors of proliferation of Plasmodium falciparum line Dd2 (AID 1882); details: Potency: Plasmodium falciparum Dd2 proliferation inhibition;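 note: series mostly up to about 29 µM; plate controls were DMSO vehicle for no effect and 0.29 µM artemisinin for full effect; nearly all actives have a fitted effect of over 65% in size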
Method in brief: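 SYBR Green DNA fluorescence (ex 485, em 535 nm) after overnight lysis quantifies parasite growth; compound exposure lasted 72 h at 37 C on infected red cells at 2.5% hematocrit, 0.3% parasitemia (final). Artemisinin 0.29 uM and vehicle wells define normalization.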

[6] = qHTS for differential inhibitors of proliferation of Plasmodium falciparum line W2 (AID 1883); details: Potency: Plasmodium falciparum W2 proliferation inhibition;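 note: potency is the fitted concentration of half-maximal effect; parasites grown with compound for 72 h before lysis and staining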
[7] = target: ATP-dependent DNA helicase Q1 (Homo sapiens) (UniProt P46063); test: qHTS Validation Assay for Inhibitors of RecQ-Like Dna Helicase 1 (RECQ1) (AID 2353);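 note: plate controls were DMSO vehicle for no effect and enzyme-free control for full effect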
Method in brief: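 RECQ1T1 50 nM; forked duplex (20 bp + 30-nt ss tails) 200 nM, ATP 2 mM final; pH 8.0, 2 mM MgCl2, 2.5 ug/ml poly(dI-dC); 15 min compound preincubation; discontinuous kinetic read over 2 h at RT.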

[8] = target: RecQ-like DNA helicase BLM (Homo sapiens) (UniProt P54132); test: qHTS Validation Assay for Inhibitors of Bloom's syndrome helicase (BLM) (AID 2364);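 note: plate controls were DMSO vehicle for no effect and enzyme-free control for full effect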
Method in brief: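 50 nM BLM preincubated 15 min at room temperature with compound in pH 8.0 Tris buffer containing 2.5 ug/ml poly(dI-dC); started with 200 nM TAMRA/BHQ-2 forked duplex and 2 mM ATP (final). Unwinding read as TAMRA fluorescence increase, two reads 2 h apart.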

[9] = Cytometric Cell-Based qHTS for Inhibitors of the mTORC1 Signaling Pathway in MEF (Tsc2-/-, p53-/-) Cells (AID 2660);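 note: Tsc2 and p53 null MEFs carrying empty vector with compound for 24 h; percent of cells above a phospho-rpS6 to PI ratio cutoff in each well; series mostly up to about 38 µM; plate controls were DMSO for no effect and rapamycin for full effect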
Method in brief: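 Readout: Alexa-488 phospho-rpS6 (Ser235/236) intensity divided by PI intensity, thresholded against 7.5 nM rapamycin wells and reported as % positive cells. PI cell count served as the viability measure. Compound exposure was 24 hrs at 37 degree Celsius.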

[10] = High Content Imaging Cell-Based qHTS for Inhibitors of the mTORC1 Signaling Pathway in MEF (Tsc2-/-, p53-/-) Cells (AID 2666);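 note: percent of cells scored positive for phospho-rpS6 Ser235/236 immunostaining by imaging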
Method in brief: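 MEF Tsc2-/- p53-/- (empty vector), DMEM/10% FBS; cpd 24 h 37 °C; PFA fix, Alexa-488 p-rpS6 S235/236 Ab, Hoechst; imaged; rapamycin-defined inhibition; % positive cells/well.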

[11] = High Content Imaging Cell-Based qHTS for Inhibitors of the mTORC1 Signaling Pathway in MEF Cells (AID 2667);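 note: Tsc2-/- p53-/- MEFs stably re-expressing wild-type Tsc2 exposed 24 h; series mostly up to about 38 µM; plate controls were DMSO wells for no effect and rapamycin control wells for full effect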
Method in brief: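 Read-out is the share of phospho-rpS6-positive cells per well, from Hoechst-normalized Alexa-488 Ser235/236 staining imaged on IN Cell. Cells: WT Tsc2-expressing Tsc2-/-, p53-/- MEFs exposed to compound for 24 hrs.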

[12] = Cytometry Cell-Based qHTS for Inhibitors of the mTORC1 Signaling Pathway in MEF cells (AID 2668);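 note: Tsc2-/- p53-/- mouse embryonic fibroblasts stably re-expressing wild-type Tsc2; percent cells positive for phospho-rpS6 Ser235/236 relative to propidium iodide stain; series mostly up to about 38 µM; plate controls were DMSO wells for no effect and 7.5 nM rapamycin control wells for full effect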
Method in brief: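 Phospho-rpS6 (Ser235/236) immunofluorescence over PI signal, scored as % positive cells using thresholds from 7.5 nM rapamycin and DMSO wells, after 24 h compound exposure of WT-Tsc2-rescued Tsc2-/-, p53-/- MEFs. PI cell count recorded for viability.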

[13] = Validation screen for inhibitors of Lassa infection (AID 463096; calls by dose curve; note: % is set by controls: 0 for no effect and ±100 for the full control effect)
[14] = Validation screen for small molecules that induce DNA re-replication in MCF 10A normal breast cells (AID 463097); note: 0% is about no effect; nearly all actives have a fitted effect of over 60% in size
Method in brief: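 Read-out is Hoechst total nuclear intensity by fluorescence scanning imager, flagging increased high-DNA-content nuclei. Compounds were incubated with MCF 10A cells for 48 hr (37 C, 5% CO2) before 40 min staining.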

[15] = target: Ubiquitin carboxyl-terminal hydrolase 2 (Homo sapiens) (UniProt O75604); test: qHTS Validation Assay for Inhibitors of Ubiquitin-specific Protease USP2a Using CHOP2 as the Reporter (AID 463106);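 note: plate controls were DMSO for no effect and full inhibition by NEM for full effect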
Sequence of Ubiquitin carboxyl-terminal hydrolase 2 (Homo sapiens) (O75604 whole entry, looked up): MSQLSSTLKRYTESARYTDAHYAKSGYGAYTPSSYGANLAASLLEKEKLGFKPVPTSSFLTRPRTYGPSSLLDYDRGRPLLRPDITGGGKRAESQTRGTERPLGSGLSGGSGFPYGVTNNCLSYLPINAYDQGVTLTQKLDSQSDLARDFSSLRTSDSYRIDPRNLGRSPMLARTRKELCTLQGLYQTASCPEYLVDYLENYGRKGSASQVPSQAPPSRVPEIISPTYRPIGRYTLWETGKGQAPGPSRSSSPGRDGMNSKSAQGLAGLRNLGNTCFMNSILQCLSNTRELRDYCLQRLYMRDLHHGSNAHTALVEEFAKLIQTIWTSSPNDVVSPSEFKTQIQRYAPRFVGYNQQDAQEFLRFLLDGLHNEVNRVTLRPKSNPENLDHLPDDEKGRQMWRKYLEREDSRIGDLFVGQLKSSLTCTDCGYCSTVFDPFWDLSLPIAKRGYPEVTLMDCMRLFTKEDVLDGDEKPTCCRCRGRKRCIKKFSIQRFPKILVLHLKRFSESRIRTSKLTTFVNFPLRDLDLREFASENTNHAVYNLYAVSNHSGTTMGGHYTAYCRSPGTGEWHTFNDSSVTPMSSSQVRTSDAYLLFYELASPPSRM
Method in brief: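 Fluorescence read-out at Ex 485nm/Em 531nm after 60min RT, following addition of 25nM Ub-CHOP2 plus 25nM reporter substrate to USP2 core (10nM) pretreated 30min with compound. Data normalized to NEM full inhibition; concentration-response curves fitted.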

[16] = target: DNA polymerase III PolC-type (Bacillus subtilis (strain 168)) (UniProt P13267); test: qHTS Validation Assay for the Inhibitors of DNA Replication in Gram-Positive Bacteria (AID 485295);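 note: reconstituted holoenzyme with PolC plus beta clamp SSB and primase; PicoGreen fluorescence of double-stranded DNA made on primed circular M13 template; series mostly up to about 57 µM; 0% = DMSO wells and -100% = EDTA-quenched background wells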
Sequence of DNA polymerase III PolC-type (Bacillus subtilis (strain 168)) (P13267 whole entry, looked up): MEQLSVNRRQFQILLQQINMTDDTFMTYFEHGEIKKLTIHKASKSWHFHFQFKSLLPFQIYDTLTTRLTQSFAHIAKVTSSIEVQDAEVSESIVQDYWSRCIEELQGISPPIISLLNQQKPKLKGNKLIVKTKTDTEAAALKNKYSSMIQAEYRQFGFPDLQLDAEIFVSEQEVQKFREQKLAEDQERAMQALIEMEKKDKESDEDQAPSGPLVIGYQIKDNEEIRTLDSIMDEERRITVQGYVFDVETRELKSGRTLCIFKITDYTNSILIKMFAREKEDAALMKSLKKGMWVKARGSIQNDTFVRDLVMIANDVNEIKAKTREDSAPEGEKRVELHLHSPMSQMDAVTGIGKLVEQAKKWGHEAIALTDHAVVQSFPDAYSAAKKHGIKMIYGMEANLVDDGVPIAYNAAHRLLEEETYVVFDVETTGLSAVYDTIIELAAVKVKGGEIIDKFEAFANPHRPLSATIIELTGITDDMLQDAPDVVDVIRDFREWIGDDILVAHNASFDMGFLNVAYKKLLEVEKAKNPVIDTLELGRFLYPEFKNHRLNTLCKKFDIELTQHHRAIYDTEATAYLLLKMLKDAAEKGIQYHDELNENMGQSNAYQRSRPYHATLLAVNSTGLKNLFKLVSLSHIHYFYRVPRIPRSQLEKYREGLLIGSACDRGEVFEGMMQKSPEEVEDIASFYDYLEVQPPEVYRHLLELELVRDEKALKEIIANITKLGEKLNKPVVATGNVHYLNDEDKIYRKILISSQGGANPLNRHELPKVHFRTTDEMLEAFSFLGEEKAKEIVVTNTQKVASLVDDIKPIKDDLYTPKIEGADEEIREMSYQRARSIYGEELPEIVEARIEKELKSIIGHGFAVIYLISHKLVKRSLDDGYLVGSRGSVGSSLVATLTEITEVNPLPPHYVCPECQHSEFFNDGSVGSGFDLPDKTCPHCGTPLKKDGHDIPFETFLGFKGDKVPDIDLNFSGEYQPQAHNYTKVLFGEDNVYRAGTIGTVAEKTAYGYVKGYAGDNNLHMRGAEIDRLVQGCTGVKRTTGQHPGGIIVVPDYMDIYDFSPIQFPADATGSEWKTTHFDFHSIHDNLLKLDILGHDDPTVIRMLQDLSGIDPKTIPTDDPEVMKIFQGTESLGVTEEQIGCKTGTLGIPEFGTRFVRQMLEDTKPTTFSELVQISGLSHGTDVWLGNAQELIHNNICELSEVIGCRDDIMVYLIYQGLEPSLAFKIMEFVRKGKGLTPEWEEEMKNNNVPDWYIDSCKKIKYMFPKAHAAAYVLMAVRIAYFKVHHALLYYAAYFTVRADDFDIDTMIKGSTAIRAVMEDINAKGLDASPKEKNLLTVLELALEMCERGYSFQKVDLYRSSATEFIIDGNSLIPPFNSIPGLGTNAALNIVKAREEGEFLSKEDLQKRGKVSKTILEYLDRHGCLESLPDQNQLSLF
Method in brief: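 Double-stranded DNA product detected by PicoGreen fluorescence after EDTA quench. Compound incubated with B. subtilis holoenzyme (PolC, beta subunit, SSB, primase) before substrate addition; primed replication of M13Gori with dNTPs and NTPs at room temperature; DMSO defines 0% inhibition.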

[17] = target: Tumor susceptibility gene 101 protein (Homo sapiens) (UniProt Q99816); test: qHTS Validation Assay for Iinhibitors of HIV-1 Budding by Blocking the Interaction of PTAP/TSG101 (AID 485342; calls by dose curve; note: 0% is about no effect)
Sequence of Tumor susceptibility gene 101 protein (Homo sapiens) (Q99816 whole entry, looked up, the tested form may be a part): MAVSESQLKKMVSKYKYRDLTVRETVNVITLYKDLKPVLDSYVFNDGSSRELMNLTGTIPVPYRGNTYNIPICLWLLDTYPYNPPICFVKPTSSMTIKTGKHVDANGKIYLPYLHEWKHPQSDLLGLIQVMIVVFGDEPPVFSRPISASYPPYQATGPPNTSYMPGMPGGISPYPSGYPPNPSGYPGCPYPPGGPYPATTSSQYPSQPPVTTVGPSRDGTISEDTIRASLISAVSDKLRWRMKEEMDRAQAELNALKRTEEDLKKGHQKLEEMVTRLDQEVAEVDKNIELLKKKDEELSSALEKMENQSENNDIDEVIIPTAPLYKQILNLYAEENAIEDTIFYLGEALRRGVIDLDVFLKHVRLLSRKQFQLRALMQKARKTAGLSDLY
Method in brief: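 Fluorescence polarization of 50 nM FITC-PTAP peptide bound to 10 uM Tsg101 binding domain was read after 20 min room-temperature incubation with compounds, in 10 mM HEPES pH 7.5, 0.15 M NaCl, 0.01% Tween 20.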

[18] = qHTS Validation Assay to Find Inhibitors of Chronic Active B-Cell Receptor Signaling (AID 485345; active = well fitted curve in the direction sought with a large enough effect in the main read-out, with a control signal flat, not every such curve was filed as active;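 note: 0% = untreated basal cells and 100% = 10 µM MG-132 proteasome inhibitor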)
Method in brief: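 TMD8 ABC-DLBCL cells stably carrying doxycycline-inducible IkappaBalpha–green luciferase fusion plus unfused red luciferase; compounds 46 uM to 3 nM, 4 h at 37C with doxycycline. Corrected green/red luminescence ratio normalized to 10 uM MG-132 and basal cell wells; curves fitted.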

[19] = target: Beta-2 adrenergic receptor (Homo sapiens) (UniProt P07550); test: qHTS validation assay of beta-arrestin-biased ligands of beta2-adrenergic receptor (AID 485366); note: 0% is about no effect
Method in brief: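 Agonist activity is measured as luciferase luminescence downstream of beta-arrestin recruitment to recombinant beta2-AR in Tango cells. Exposure lasts 18 hr at 37 degrees C, and curves are categorized by r2, response size and activity.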

[20] = Quantitative high throughput screen for delayed death inhibitors of the malarial parasite plastid, 96 hour incubation (AID 488745);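 note: luciferase-expressing P. falciparum in erythrocytes at 2% hematocrit and 0.1% parasitemia; series mostly up to about 29 µM; % is set by controls: 0 for no effect and ±100 for the full control effect; nearly all actives have a fitted effect of over 70% in size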
Method in brief: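 Readout is firefly luciferase luminescence from an integrated reporter in P. falciparum; lower signal marks inhibited growth. Cultures at 2% hematocrit and 0.1% parasitemia were treated with compound across two generations (96 h, 37 C, 5% CO2).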

[21] = Quantitative high throughput screen for delayed death inhibitors of the malarial parasite plastid, 48 hour incubation (AID 488752); note: % is set by controls: 0 for no effect and ±100 for the full control effect; nearly all actives have a fitted effect of over 65% in size
Method in brief: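 First, compound was pinned into RPMI 1640 medium containing 0.5% Albumax. Next, reporter-parasite-infected erythrocytes were added to 2% hematocrit and 0.1% parasitemia. After 48 h at 37 C under 5% CO2, luciferase detection reagent was added and luminescence read.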

[22] = target: Thioredoxin reductase 1, cytoplasmic (Rattus norvegicus) (UniProt O89049); test: qHTS Assay for Substrates of Mammalian Selenoprotein Thioredoxin Reductase 1 (TrxR1) (AID 488772);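 note: series mostly up to about 57 µM; 0% is about no effect; a drop in NADPH fluorescence below the no-compound background marks a TrxR1 substrate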
Sequence of Thioredoxin reductase 1, cytoplasmic (Rattus norvegicus) (O89049 whole entry, looked up): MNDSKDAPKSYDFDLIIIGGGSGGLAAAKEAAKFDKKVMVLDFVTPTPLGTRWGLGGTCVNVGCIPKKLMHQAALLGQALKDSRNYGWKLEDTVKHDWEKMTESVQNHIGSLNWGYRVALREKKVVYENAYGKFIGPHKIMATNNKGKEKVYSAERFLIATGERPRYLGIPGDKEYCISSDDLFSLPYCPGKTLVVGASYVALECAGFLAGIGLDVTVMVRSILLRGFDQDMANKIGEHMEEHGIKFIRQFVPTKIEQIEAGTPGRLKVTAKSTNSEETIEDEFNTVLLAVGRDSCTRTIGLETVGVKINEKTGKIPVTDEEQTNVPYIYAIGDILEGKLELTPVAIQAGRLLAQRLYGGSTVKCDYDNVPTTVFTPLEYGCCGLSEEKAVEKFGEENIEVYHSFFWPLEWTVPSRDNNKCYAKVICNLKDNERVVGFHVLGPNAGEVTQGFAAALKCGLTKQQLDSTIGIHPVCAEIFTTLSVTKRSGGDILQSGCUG
Method in brief: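 In this dual-purpose format, potential substrates are identified from the first fluorescence read after selenite addition, not from the 8-minute delta. Rat enzyme is preincubated with NADPH and then with compound at ~22 deg C.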

[23] = target: Thioredoxin reductase 1, cytoplasmic (Rattus norvegicus) (UniProt O89049); test: qHTS Assay for Inhibitors of Mammalian Selenoprotein Thioredoxin Reductase 1 (TrxR1) (AID 488773); details: Potency: inhibition;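 note: drop in NADPH fluorescence over an 8 min run after selenite addition; series mostly up to about 57 µM; % is set by controls: 0 for no effect and ±100 for the full control effect; nearly all actives have a fitted effect of over 40% in size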
Method in brief: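 Inhibition is scored from the loss of NADPH fluorescence between first and last reads of an 8-min kinetic run. Selenite (400 uM) was the substrate, added after 15 min compound preincubation at room temperature.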

[24] = target: Flap endonuclease 1 (Homo sapiens) (UniProt P39748); test: qHTS Validation Assay for the Inhibitors of Human Flap endonuclease 1 (FEN1) (AID 488816); note: % is set by controls: 0 for no effect and ±100 for the full control effect
Sequence of Flap endonuclease 1 (Homo sapiens) (P39748 whole entry, looked up): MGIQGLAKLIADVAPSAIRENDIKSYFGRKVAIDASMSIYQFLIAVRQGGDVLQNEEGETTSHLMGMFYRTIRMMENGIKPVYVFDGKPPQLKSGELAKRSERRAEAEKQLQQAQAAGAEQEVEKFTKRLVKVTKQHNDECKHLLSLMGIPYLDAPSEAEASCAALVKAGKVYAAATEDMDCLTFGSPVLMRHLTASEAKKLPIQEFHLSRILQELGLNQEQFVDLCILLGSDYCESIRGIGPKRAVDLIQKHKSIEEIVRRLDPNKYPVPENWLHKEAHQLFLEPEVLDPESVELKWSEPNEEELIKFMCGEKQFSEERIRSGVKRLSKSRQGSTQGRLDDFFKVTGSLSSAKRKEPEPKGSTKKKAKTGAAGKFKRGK
Method in brief: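 Enzyme reagent 10 nM; cpds pinned; 15 min RT preinc.; substrate 50 nM final; reads t=0 and 15 min; no-enzyme buffer wells as neg. control; normalized data, 4-parameter Hill fit.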

[25] = target: M-phase phosphoprotein 8 (Homo sapiens) (UniProt Q99549); test: qHTS Validation Assay for Inhibitors for MPP8 Chromodomain Interactions with Methylated Histone Tails (AID 488949);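 note: AlphaScreen signal from MPP8 chromodomain bound to biotinylated H3K9me3 peptide; top concentration of the series differs between compounds; % is set by controls: 0 for no effect and ±100 for the full control effect; nearly all actives have a fitted effect of over 55% in size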
Sequence of M-phase phosphoprotein 8 (Homo sapiens) (Q99549 whole entry, looked up): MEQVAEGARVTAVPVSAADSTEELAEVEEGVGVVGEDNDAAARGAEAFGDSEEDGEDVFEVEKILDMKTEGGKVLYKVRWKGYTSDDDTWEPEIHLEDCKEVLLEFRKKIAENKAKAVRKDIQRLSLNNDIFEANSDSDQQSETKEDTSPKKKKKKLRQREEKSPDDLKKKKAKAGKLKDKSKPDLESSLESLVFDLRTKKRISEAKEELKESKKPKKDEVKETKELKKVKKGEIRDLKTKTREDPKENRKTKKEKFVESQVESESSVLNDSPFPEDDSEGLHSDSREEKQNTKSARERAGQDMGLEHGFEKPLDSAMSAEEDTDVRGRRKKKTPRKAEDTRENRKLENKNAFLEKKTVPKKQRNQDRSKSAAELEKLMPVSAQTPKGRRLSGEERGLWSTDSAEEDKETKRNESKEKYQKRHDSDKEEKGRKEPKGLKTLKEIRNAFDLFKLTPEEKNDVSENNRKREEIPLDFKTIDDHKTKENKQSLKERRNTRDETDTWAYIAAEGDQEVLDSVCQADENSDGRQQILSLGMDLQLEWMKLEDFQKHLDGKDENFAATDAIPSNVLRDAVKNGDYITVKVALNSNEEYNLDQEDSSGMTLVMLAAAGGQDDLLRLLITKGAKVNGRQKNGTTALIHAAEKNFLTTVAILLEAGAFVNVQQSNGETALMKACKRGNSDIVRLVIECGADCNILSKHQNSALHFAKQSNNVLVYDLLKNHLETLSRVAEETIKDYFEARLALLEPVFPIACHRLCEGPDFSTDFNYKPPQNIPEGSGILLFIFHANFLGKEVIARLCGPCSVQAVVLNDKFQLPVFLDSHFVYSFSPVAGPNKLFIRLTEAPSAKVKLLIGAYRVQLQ
Method in brief: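 AlphaScreen proximity signal from streptavidin donor and Ni-chelate acceptor beads (10 ug/mL each) reported binding of MPP8 to trimethyl-K9 H3(1-18) peptide, both at 50 nM. The complex formed 30 min before a 30 min compound exposure at room temperature, in PBS pH 7.4.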

[26] = target: Chromobox protein homolog 1 (Homo sapiens) (UniProt P83916); test: qHTS Validation Assay for Inhibitors of HP1-beta Chromodomain Interactions with Methylated Histone Tails (AID 488953);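 note: loss of AlphaScreen luminescence from HP1-beta binding biotinylated H3K9me3 peptide; series mostly up to about 110 µM; % is set by controls: 0 for no effect and ±100 for the full control effect; nearly all actives have a fitted effect of over 50% in size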
Method in brief: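 Disruption of preformed HP1-beta:H3K9me3 peptide complexes (both 50 nM, PBS pH 7.4 with 0.01% Tween-20) is measured by AlphaScreen after 30 min compound exposure at room temperature, using streptavidin donor and nickel chelate acceptor beads at 10 ug/mL final.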

[27] = target: Thyrotropin receptor (Homo sapiens) (UniProt P16473); test: qHTS Assay for Antagonists of the Thyroid Stimulating Hormone Receptor (AID 488980); note: series mostly up to about 58 µM; 0% is about no effect
Method in brief: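 Inhibition of cAMP raised by EC80 TSH (4 nM final) was read by HTRF, with lysate cAMP competing against cAMP-d2 for cryptate antibody after 30 min at room temperature. The cells were transfected HEK293 held in phosphodiesterase inhibitor RO 20-1724 at 70 uM.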

[28] = target: D(1A) dopamine receptor (Homo sapiens) (UniProt P21728); test: HTS Assay for Allosteric Agonists of the Human D1 Dopamine Receptor: Primary Screen for Agonists (AID 488981)
Sequence of D(1A) dopamine receptor (Homo sapiens) (P21728 whole entry, looked up): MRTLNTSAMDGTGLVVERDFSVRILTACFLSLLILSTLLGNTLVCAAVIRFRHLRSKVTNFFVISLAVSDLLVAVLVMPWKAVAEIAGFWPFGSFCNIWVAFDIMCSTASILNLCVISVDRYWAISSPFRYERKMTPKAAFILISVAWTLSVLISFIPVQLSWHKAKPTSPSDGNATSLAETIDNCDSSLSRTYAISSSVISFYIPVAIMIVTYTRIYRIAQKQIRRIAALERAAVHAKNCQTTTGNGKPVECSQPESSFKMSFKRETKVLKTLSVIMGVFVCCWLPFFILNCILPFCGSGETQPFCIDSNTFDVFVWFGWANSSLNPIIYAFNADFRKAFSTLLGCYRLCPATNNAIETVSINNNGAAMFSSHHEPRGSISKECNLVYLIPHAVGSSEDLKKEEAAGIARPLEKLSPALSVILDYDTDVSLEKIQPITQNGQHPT
Method in brief: (§1)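 Tetracycline-induced HEK293 Trex D1 cells with forced coupling to calcium, loaded with no-wash calcium dye; kinetic fluorescence read 180 s after compound addition for agonism, then a further 180 s after an EC20 dopamine challenge for potentiation.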

[29] = target: D(1A) dopamine receptor (Homo sapiens) (UniProt P21728); test: HTS Assay for Allosteric Agonists of the Human D1 Dopamine Receptor: Primary Screen for Potentiators (AID 488982)
Method in brief: as §1

[30] = target: D(1A) dopamine receptor (Homo sapiens) (UniProt P21728); test: HTS Assay for Allosteric Agonists of the Human D1 Dopamine Receptor: Primary Screen for Antagonists (AID 488983)
Method in brief: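 Kinetic fluorescence at 1 cycle/sec tracked intracellular calcium in force-coupled, tetracycline-inducible HEK293 T-REx D1 cells. Loss of response to an EC80 dopamine dose, given 180 s after compound, marked antagonists.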

[31] = Validation screen for small molecules that induce genotoxicity in human embryonic kidney (HEK293T) cells expressing luciferase-tagged ELG1 (AID 493106)
Method in brief: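 Cells were dispensed at 2,000 per well, then 23 nL compound or DMSO was pinned in. After 16 hr at 37 °C and 5% CO2, ONE-Glo reagent was added. Luciferase activity was measured following 30 min at room temperature.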

[32] = target: ATPase family AAA domain-containing protein 5 (Homo sapiens) (UniProt Q96QE3); test: Validation screen for small molecules that inhibit ELG1-dependent DNA repair in human embryonic kidney (HEK293T) cells expressing luciferase-tagged ELG1 (AID 493107)
Method in brief: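 Cells are dispensed in 1536-well format, then 5-fluorouridine and compound are pinned in. After a 16 hr incubation at 37 °C and 5% CO2, ONE-Glo is added and luciferase measured on a CCD imager.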

[33] = target: Thyrotropin-releasing hormone receptor (Homo sapiens) (UniProt P34981); test: qHTS for Small Molecule Agonists and Allosteric Enhancers of Human TRH Receptor: Validation Screen for Agonists (AID 493127;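 active = calcium activation more than 3 SD above the typical response in the agonist read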); details: TRH receptor agonist cell assay; at 2 µM; stronger effect = higher value
Method in brief: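 Compounds are added by online pintool to dye-loaded TRHR cells while fluorescence is recorded every second. A rise in calcium signal during the agonist read marks activation; a later 10 nM TRH addition (EC20) serves the separate enhancer mode.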

[34] = Nrf2 qHTS screen for inhibitors: Validation (AID 493153; active = well fitted inhibition curve with a large enough effect in the main read-out, with a control signal flat, not every such curve was filed as active); details: Potency: luciferase luminescence; viability change: measured here: cytotoxicity max response
Method in brief: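 A549 ARE_Fluc, 5% FBS OPTI-MEM; cpd titration, 18-24 h, 37°C/5% CO2. Read 1: CellTiter-Fluor (Ex 405/Em 525), cytotox. Read 2: luciferase lum, Nrf2 activity.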

O=[N+]([O-])c1ccc(O[C@@H]2O[C@H](CO)[C@@H](O)[C@H](O)[C@H]2F)c([N+](=O)[O-])c1
-9.61%: viability change [34]
inactive: outcome [1] | Potency [2] | Potency [3] | outcome [4] | Potency [5] | Potency [7] | Potency [8] | outcome [9] | Potency [10] | Potency [11] | Potency [12] | Potency [13] | Potency [14] | Potency [15] | Potency [16] | outcome [17] | outcome [18] | outcome [19] | Potency [20] | Potency [21] | outcome [22] | Potency [23] | Potency [24] | Potency [25] | Potency [26] | outcome [27] | outcome [28] | Potency [29] | outcome [30] | outcome [31] | Potency [32] | activation [33] 1.06% | Potency [34]
active: Potency [6] 11.2 µM

Reference: PubChem BioAssay (NCATS)
